# Experimental data as given in PubChem BioAssay AID1159580 (chemical genetic matrix, 2015).
# The campaign covered roughly 5,500 compounds. About 2,000 (36%) were called active. Not shown: some 18% with an inconclusive outcome. This is one part of the list. Values without a mark were called inactive. Cut-off read from the data, not from the text of the source: active = normalized growth mostly below about 0.91 (no sharp cut-off); inconclusive = no clear call, values can overlap the other calls; inactive = mostly above about 0.92.
# Test: chemical genetic growth profiling, strain panel (AID 1159580);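 note: tested at 20 µM; growth read once vehicle control cultures reached saturation at 30 °C; 1 = growth at the plate median or of vehicle wells; lower values mean less growth of the strain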
# Conditions: growth OD
structure (smiles),measurement,setting,value
CC[C@@]1(O)C[C@H](O[C@H]2C[C@H](N(C)C)[C@H](O)[C@H](C)O2)c2c(cc3c(c2O)C(=O)c2c(O)ccc(O)c2C3=O)[C@H]1C(=O)OC,normalized growth,"S. cerevisiae deletion strains, locus YJR066W, strain TOR1, active compounds read low",0.957
same,normalized growth,"S. cerevisiae deletion strains, locus YJR075W, strain HOC1, active compounds read low",0.0948 (active)
same,normalized growth,"S. cerevisiae deletion strains, locus YKL009W, strain mrt4, active compounds read low",0.961
same,normalized growth,"S. cerevisiae deletion strains, locus YKL068W, active compounds read low",0.982
same,normalized growth,"S. cerevisiae deletion strains, locus YKL085W, strain MDH1 (second series), active compounds read low",1
same,normalized growth,"S. cerevisiae deletion strains, locus YKL085W, strain MDH1, active compounds read low",1
same,normalized growth,"S. cerevisiae deletion strains, locus YKL160W, strain elf1, active compounds read low",0.924
same,normalized growth,"S. cerevisiae deletion strains, locus YKR001C, strain vps1, active compounds read low",0.0857 (active)
same,normalized growth,"S. cerevisiae deletion strains, locus YKR026C, strain gcn3, active compounds read low",0.994
same,normalized growth,"S. cerevisiae deletion strains, locus YKR091W, strain srl3, active compounds read low",0.958
same,normalized growth,"S. cerevisiae deletion strains, locus YLL001W, strain dnm1, active compounds read low",0.884 (active)
same,normalized growth,"S. cerevisiae deletion strains, locus YLL026W, active compounds read low",0.975
same,normalized growth,"S. cerevisiae deletion strains, locus YLL041C, strain sdh2, active compounds read low",0.935
same,normalized growth,"S. cerevisiae deletion strains, locus YLR027C, strain aat2, active compounds read low",0.975
same,normalized growth,"S. cerevisiae deletion strains, locus YLR039C, strain RIC1, active compounds read low",0.113 (active)
same,normalized growth,"S. cerevisiae deletion strains, locus YLR058C, strain SHM2, active compounds read low",0.0794 (active)
same,normalized growth,"S. cerevisiae deletion strains, locus YLR102C, strain apc9, active compounds read low",0.467 (active)
same,normalized growth,"S. cerevisiae deletion strains, locus YLR113W, strain HOG1, active compounds read low",0.95
same,normalized growth,"S. cerevisiae deletion strains, locus YLR221C, strain rsa3, active compounds read low",0.877 (active)
same,normalized growth,"S. cerevisiae deletion strains, locus YLR258W, strain gsy2, active compounds read low",0.905 (active)
same,normalized growth,"S. cerevisiae deletion strains, locus YLR262C, strain YPT6 (second series), active compounds read low",0.701 (active)
same,normalized growth,"S. cerevisiae deletion strains, locus YLR262C, strain YPT6, active compounds read low",0.13 (active)
same,normalized growth,"S. cerevisiae deletion strains, locus YLR268W, strain sec22, active compounds read low",0.112 (active)
same,normalized growth,"S. cerevisiae deletion strains, locus YLR320W, strain mms22, active compounds read low",0.844 (active)
same,normalized growth,"S. cerevisiae deletion strains, locus YLR330W, strain CHS5, active compounds read low",0.0655 (active)
same,normalized growth,"S. cerevisiae deletion strains, locus YLR342W, strain FKS1 (second series), active compounds read low",0.0959 (active)
same,normalized growth,"S. cerevisiae deletion strains, locus YLR342W, strain FKS1, active compounds read low",0.865 (active)
same,normalized growth,"S. cerevisiae deletion strains, locus YLR357W, strain rsc2, active compounds read low",0.907
same,normalized growth,"S. cerevisiae deletion strains, locus YLR370C, strain arc18, active compounds read low",0.88 (active)
same,normalized growth,"S. cerevisiae deletion strains, locus YLR371W, strain rom2, active compounds read low",0.15 (active)
same,normalized growth,"S. cerevisiae deletion strains, locus YLR384C, strain iki3, active compounds read low",0.957
same,normalized growth,"S. cerevisiae deletion strains, locus YLR418C, strain cdc73, active compounds read low",0.138 (active)
same,normalized growth,"S. cerevisiae deletion strains, locus YML016C, strain PPZ1, active compounds read low",0.0829 (active)
same,normalized growth,"S. cerevisiae deletion strains, locus YML032C, strain rad52, active compounds read low",0.121 (active)
same,normalized growth,"S. cerevisiae deletion strains, locus YML120C, strain ndi1, active compounds read low",1.02
same,normalized growth,"S. cerevisiae deletion strains, locus YML124C, strain tub3, active compounds read low",0.195 (active)
same,normalized growth,"S. cerevisiae deletion strains, locus YMR058W, strain fet3, active compounds read low",0.416 (active)
same,normalized growth,"S. cerevisiae deletion strains, locus YMR078C, strain ctf18, active compounds read low",0.147 (active)
same,normalized growth,"S. cerevisiae deletion strains, locus YMR125W, strain sto1, active compounds read low",1.02
same,normalized growth,"S. cerevisiae deletion strains, locus YMR129W, active compounds read low",0.997
same,normalized growth,"S. cerevisiae deletion strains, locus YMR205C, strain PFK2, active compounds read low",0.871 (active)
same,normalized growth,"S. cerevisiae deletion strains, locus YMR223W, strain ubp8, active compounds read low",0.157 (active)
same,normalized growth,"S. cerevisiae deletion strains, locus YMR231W, strain pep5, active compounds read low",1
same,normalized growth,"S. cerevisiae deletion strains, locus YMR263W, strain SAP30, active compounds read low",0.377 (active)
same,normalized growth,"S. cerevisiae deletion strains, locus YMR307W, strain GAS1, active compounds read low",0.149 (active)
same,normalized growth,"S. cerevisiae deletion strains, locus YNL067W, strain RPL9B, active compounds read low",0.0765 (active)
same,normalized growth,"S. cerevisiae deletion strains, locus YNL071W, strain lat1, active compounds read low",0.951
same,normalized growth,"S. cerevisiae deletion strains, locus YNL153C, strain GIM3, active compounds read low",0.0856 (active)
same,normalized growth,"S. cerevisiae deletion strains, locus YNL183C, strain NPR1, active compounds read low",0.941
same,normalized growth,"S. cerevisiae deletion strains, locus YNL209W, strain ssb2, active compounds read low",0.82 (active)
same,normalized growth,"S. cerevisiae deletion strains, locus YNL233W, strain BNI4, active compounds read low",0.0884 (active)
same,normalized growth,"S. cerevisiae deletion strains, locus YNL248C, strain rpa49, active compounds read low",0.974
same,normalized growth,"S. cerevisiae deletion strains, locus YNL250W, strain rad50, active compounds read low",0.738 (active)
same,normalized growth,"S. cerevisiae deletion strains, locus YNL271C, strain bni1, active compounds read low",0.96
same,normalized growth,"S. cerevisiae deletion strains, locus YNL298W, strain CLA4, active compounds read low",0.98
same,normalized growth,"S. cerevisiae deletion strains, locus YNL307C, strain MCK1, active compounds read low",0.0826 (active)
same,normalized growth,"S. cerevisiae deletion strains, locus YNL322C, strain KRE1 (second series), active compounds read low",0.972
same,normalized growth,"S. cerevisiae deletion strains, locus YNR049C, strain mso1, active compounds read low",0.926
same,normalized growth,"S. cerevisiae deletion strains, locus YNR052C, strain pop2, active compounds read low",0.0986 (active)
same,normalized growth,"S. cerevisiae deletion strains, locus YOL012C, strain htz1",0.253
same,normalized growth,"S. cerevisiae deletion strains, locus YOL147C, strain pex11, active compounds read low",0.13 (active)
same,normalized growth,"S. cerevisiae deletion strains, locus YOR001W, strain rrp6, active compounds read low",1.01
same,normalized growth,"S. cerevisiae deletion strains, locus YOR061W, strain CKA2, active compounds read low",0.0764 (active)
same,normalized growth,"S. cerevisiae deletion strains, locus YOR069W, strain VPS5, active compounds read low",0.0745 (active)
same,normalized growth,"S. cerevisiae deletion strains, locus YOR070C, strain gyp1, active compounds read low",0.989
same,normalized growth,"S. cerevisiae deletion strains, locus YOR080W, strain dia2, active compounds read low",0.916
same,normalized growth,"S. cerevisiae deletion strains, locus YOR083W, strain WHI5, active compounds read low",0.918
same,normalized growth,"S. cerevisiae deletion strains, locus YOR106W, strain vam3, active compounds read low",0.703 (active)
same,normalized growth,"S. cerevisiae deletion strains, locus YOR136W, strain idh2, active compounds read low",0.203 (active)
same,normalized growth,"S. cerevisiae deletion strains, locus YOR144C, strain elg1, active compounds read low",0.298 (active)
same,normalized growth,"S. cerevisiae deletion strains, locus YOR184W, strain ser1, active compounds read low",0.0852 (active)
same,normalized growth,"S. cerevisiae deletion strains, locus YOR231W, strain MKK1, active compounds read low",0.975
same,normalized growth,"S. cerevisiae deletion strains, locus YOR265W, strain rbl2, active compounds read low",0.899 (active)
same,normalized growth,"S. cerevisiae deletion strains, locus YOR270C, strain vph1, active compounds read low",0.656 (active)
same,normalized growth,"S. cerevisiae deletion strains, locus YOR290C, strain snf2, active compounds read low",0.711 (active)
same,normalized growth,"S. cerevisiae deletion strains, locus YOR316C, strain cot1, active compounds read low",0.21 (active)
same,normalized growth,"S. cerevisiae deletion strains, locus YPL051W, strain arl3, active compounds read low",0.756 (active)
same,normalized growth,"S. cerevisiae deletion strains, locus YPL078C, strain atp4, active compounds read low",0.867 (active)
same,normalized growth,"S. cerevisiae deletion strains, locus YPL106C, strain sse1, active compounds read low",0.909
same,normalized growth,"S. cerevisiae deletion strains, locus YPL240C, strain hsp82, active compounds read low",0.933
same,normalized growth,"S. cerevisiae deletion strains, locus YPL241C, strain CIN2, active compounds read low",0.0834 (active)
same,normalized growth,"S. cerevisiae deletion strains, locus YPL256C, strain CLN2, active compounds read low",0.983
same,normalized growth,"S. cerevisiae deletion strains, locus YPR119W, strain clb2, active compounds read low",0.2 (active)
same,normalized growth,"S. cerevisiae deletion strains, locus YPR141C, strain kar3, active compounds read low",0.967
same,normalized growth,"S. cerevisiae deletion strains, locus YPR163C, strain tif3, active compounds read low",0.115 (active)
same,normalized growth,"S. cerevisiae deletion strains, locus YPR167C, strain met16, active compounds read low",0.125 (active)
same,normalized growth,"S. cerevisiae deletion strains, strain wtn01, active compounds read low",0.0957 (active)
same,normalized growth,"S. cerevisiae strains, strain wild type, active compounds read low",0.0706 (active)
